CBFb-RUNX1 inh: blocks binding between human CBF-beta and RUNX1. AlphaScreen CBFb-His/RUNX1-biotin binding, biochemical. Q01196+Q13951. 230,000 tested, under 10 active. Potency, µM (doses to about 59.8 µM), most hits filed as inhibitors; active means well fitted curve in the direction sought with a large enough effect; inconclusive means small, poorly fitted or top-dose-only effect, or another doubt; inactive means no such curve, though single readings can be large; an effect the other way counts as inactive or inconclusive
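Inhibition was taken as any reduction in AlphaScreen signal from the CBF-beta–RUNX1 pair (His and biotin tags, 30 nM each), measured after compound (15 min) and bead (90 min) incubations at room temperature.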
ALDH1A1 inh: blocks purified human ALDH1A1 activity. Purified ALDH1A1, NADH fluorescence, propionaldehyde substrate. P00352. 7.3% of 220,000 active. Potency, µM (doses to about 75.3 µM), hits mostly inhibitors
HPGD block: blocks human HPGD enzyme activity | P15428 | purified HPGD, NADH fluorescence kinetic, PGE2 substrate | Potency, µM, usual class: inhibitors | 4.3% of 150,000 active
Target sequence (P15428 whole entry, looked up): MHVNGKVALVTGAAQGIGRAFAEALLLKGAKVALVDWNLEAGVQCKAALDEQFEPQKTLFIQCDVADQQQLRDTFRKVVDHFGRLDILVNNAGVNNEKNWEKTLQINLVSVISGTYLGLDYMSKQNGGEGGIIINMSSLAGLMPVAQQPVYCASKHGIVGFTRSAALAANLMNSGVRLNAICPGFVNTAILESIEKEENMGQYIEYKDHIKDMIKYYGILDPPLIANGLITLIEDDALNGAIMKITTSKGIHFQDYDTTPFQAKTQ
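NADH formation kinetics: reaction with 30 uM PGE2 and 1 mM NAD+ (final), 20 nM enzyme, Tris-HCl pH 8 with Tween 20, after 15 min compound preincubation at room temperature. Fluorescence change, last versus first of five reads.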
HTT ATP protect: protects HTT-Q103 PC12 cells, measured by ATP | 0.14% of 230,000 active | PC12 HTT-Q103 induced, cytoprotection, ATP luminescence, 40 h | Potency, µM (series often up to 56.4 µM), actives largely listed as activators | AID 1471; active means well fitted curve in the direction sought with a large enough effect; inconclusive means small, poorly fitted or top-dose-only effect, or another doubt; inactive means no such curve, though single readings can be large; an effect the other way counts as inactive or inconclusive; further: nearly all actives have a fitted effect of over 45% in size
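Compounds added alongside 100 nM tebufenozide, which induces toxic Q103 huntingtin exon 1-GFP in stable PC12 cells; surviving cells quantified by luminescent ATP measurement. Medium: phenol red-free DMEM, 5% equine and 5% calf serum.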
HttQ103 aggreg: reduces HttQ103-GFP aggregates in PC12 cells | Potency, µM (series often up to 46.1 µM), actives largely listed as inhibitors | 1.1% of 220,000 active | PC12 HttQ103-GFP aggregates, Acumen cytometry, 40 h; active means well fitted curve in the direction sought with a large enough effect; inconclusive means small, poorly fitted or top-dose-only effect, or another doubt; inactive means no such curve, though single readings can be large; an effect the other way counts as inactive or inconclusive; further: nearly all actives have a fitted effect of over 60% in size
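Ecdysone-promoter PC12 model expressing HTT exon 1 Q103 fused to GFP, induced by tebufenozide at 100 nM final. Compounds titrated; aggregates sized 1–25 µm scored on a 488 nm laser cytometer.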
JMJD2E inh: blocks human JMJD2E demethylase activity; B2RXH2; JMJD2E catalytic domain, FDH-coupled NADH fluorescence (FDH is formaldehyde dehydrogenase); Potency, µM (top dose mostly 57.1 µM), usual class: inhibitors; 1.6% of 230,000 active; AID 2147; further: nearly all actives have a fitted effect of over 50% in size
Target sequence (B2RXH2 1-337 limits assumed): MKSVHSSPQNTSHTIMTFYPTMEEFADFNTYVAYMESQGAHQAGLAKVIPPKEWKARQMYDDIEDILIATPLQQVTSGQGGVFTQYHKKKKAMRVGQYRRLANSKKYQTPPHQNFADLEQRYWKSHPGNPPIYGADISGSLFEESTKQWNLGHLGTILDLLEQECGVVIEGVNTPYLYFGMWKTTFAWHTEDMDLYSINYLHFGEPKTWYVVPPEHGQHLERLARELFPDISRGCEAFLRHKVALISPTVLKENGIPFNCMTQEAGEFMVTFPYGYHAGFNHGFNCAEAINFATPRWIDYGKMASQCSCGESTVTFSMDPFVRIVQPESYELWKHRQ
Of the large screens only hits and unclear results are named; the others gave an inactive call. Rows were chosen to be rich in hits. Some 9.8% of all compounds tested hit in one or more screens of this group. Unless noted, the call rests on the fitted dose curve; in most records, active means well fitted inhibition curve with a large enough effect (not every such curve was filed as active); inconclusive means small, poorly fitted or top-dose-only effect, or another doubt; inactive means no such curve, though single readings can be large or run the other way.

COc1ccc(NC(=S)N2CCc3ccccc3C2)cc1OC	ALDH1A1 inh inconclusive (no result: HPGD block, HTT ATP protect)
O=S(Cc1cc(Oc2ccccc2)nc(-c2ccccc2)n1)c1ccccc1 (configuration not stated)	none
CC1CC(=O)c2c(cc3c(-c4c(O)cc(O)c5c(O)c6c(cc45)OC(C)CC6=O)c(O)cc(O)c3c2O)O1 (configuration not stated)	CBFb-RUNX1 inh inconclusive, ALDH1A1 inh inconclusive, JMJD2E inh 8.9µM (no result: HPGD block)
CC1CCCN(C(=O)C(Cc2ccccc2)n2cccc2)C1 (configuration not stated)	HPGD block 14µM
S=C(Nc1ccc(Cl)cc1)Nc1ccc2cn[nH]c2c1	ALDH1A1 inh 25.1µM, JMJD2E inh inconclusive (no result: HPGD block)
Cc1ccc(NC(=O)c2ccccc2NS(=O)(=O)c2ccc(F)cc2)cc1S(=O)(=O)N1CCCCC1	ALDH1A1 inh inconclusive, HPGD block inconclusive, HttQ103 aggreg 2.5µM, JMJD2E inh inconclusive
COc1cc(NS(=O)(=O)c2ccc(NC(=S)NC(=O)c3ccco3)cc2)nc(OC)n1	CBFb-RUNX1 inh inconclusive (no result: ALDH1A1 inh, HPGD block)
CC(C)c1nnc(NC(=O)C2CCCO2)s1 (configuration not stated)	ALDH1A1 inh 3.8µM, HTT ATP protect inconclusive, HttQ103 aggreg inconclusive (no result: HPGD block)
c1ccc(-n2nnc3cnccc32)cc1	ALDH1A1 inh 1.26µM
CC(/C=N/n1c(C2CCCCC2)n[nH]c1=S)=C\c1ccccc1	HPGD block inconclusive
Cc1ccc(-n2ncc3c(NNC(=O)c4ccco4)ncnc32)c(C)c1	none (no result: HPGD block)
Cc1cccc(Sc2c([N+](=O)[O-])ncn2C)c1	HPGD block 5.01µM
Cc1cccc(Nc2ncnc3c2cnn3Cc2ccccc2)c1	ALDH1A1 inh 22µM (no result: HPGD block)
CCCCCC1=C2CNC(CCC)(C(=O)OC)C=C2C(C)C1=O (configuration not stated)	CBFb-RUNX1 inh inconclusive, ALDH1A1 inh 28µM, JMJD2E inh inconclusive (no result: HttQ103 aggreg)
Cc1cccc(C)c1NC(=O)CSc1nnc(-c2ccco2)c(-c2ccco2)n1	ALDH1A1 inh 7.1µM, HPGD block 28µM, JMJD2E inh inconclusive (no result: CBFb-RUNX1 inh)
Cc1n[nH]c(=S)n1/N=C/c1ccccc1	HPGD block inconclusive (no result: HTT ATP protect)
Cc1ccc(C(=O)/C=C/c2c[nH]c3ccccc23)cc1	ALDH1A1 inh 25µM, HPGD block inconclusive, JMJD2E inh inconclusive
CN(Cc1ccco1)c1ncnc2ccc(-c3ccccc3Cl)cc12	ALDH1A1 inh inconclusive (no result: CBFb-RUNX1 inh, HPGD block, HttQ103 aggreg, JMJD2E inh)
O=C(Nc1ccon1)c1ccc(Cl)s1	HPGD block 18µM
Cc1cc(C)nc(N/N=C/C2=C(N3CCOCC3)C(=C/c3ccccc3)/CC2)n1	HPGD block 18µM (no result: HTT ATP protect)
S=c1[nH]nc(-c2ccncc2)n1/N=C/c1cn(-c2ccccc2)nc1-c1ccccc1	none (no result: ALDH1A1 inh, HPGD block)
CC[C@H]1NC(=O)c2cc(S(N)(=O)=O)c(Cl)cc2N1	none
N#Cc1ccc(COn2nnc3ccccc32)cc1	none (no result: HPGD block)
O=C(CSc1nnnn1-c1ccccc1)Nc1ncc2c(n1)CC(c1ccco1)CC2=O (configuration not stated)	ALDH1A1 inh 5.01µM
N#Cc1c(-c2ccccc2Cl)cc(-c2ccccc2)nc1Br	HPGD block 25µM (no result: HTT ATP protect)
O=C(Nc1cccc(Cl)c1)Nc1nnc(CC2=CCCCC2)s1	none
CCC1=C(OC(=O)N(CC)CC)N2C(=O)OC(=NCCOC)[C@]2(C)[C@H]2C1=CC[C@H]1C(=O)N(C)C(=O)[C@H]12	none (no result: HttQ103 aggreg)
O=c1c2oc3ccccc3c2[nH]c(=S)n1-c1ccccc1	ALDH1A1 inh 7.9µM
CC1=NN2C(=N)/C(=C\c3cc(C)n(-c4ccc(C)cc4)c3C)C(=O)N=C2S1	none (no result: ALDH1A1 inh, HPGD block)
CCOC(=O)C1CCN(Cc2nc(-c3ccc(OC)c(OC)c3)no2)CC1	ALDH1A1 inh inconclusive
Cc1ncsc1C(=O)O	JMJD2E inh inconclusive (no result: HPGD block)
CC(=O)Nc1ccc(C(=O)Nc2ccc(S(=O)(=O)NCC3CCCO3)cc2)cc1 (configuration not stated)	none
CCCCCCCCCCCC(=O)OCC(O)CO (configuration not stated)	none (no result: CBFb-RUNX1 inh, ALDH1A1 inh, HPGD block, JMJD2E inh)
CC(C)C(=O)N1CCN(c2ccc(NC(=O)c3ccc([N+](=O)[O-])o3)cc2)CC1	ALDH1A1 inh inconclusive, JMJD2E inh inconclusive (no result: HPGD block)
CCn1c2ccccc2c2cc(NC(=O)CSc3nnc(C4CC4)n3Cc3ccco3)ccc21	ALDH1A1 inh 18µM, HPGD block inconclusive, JMJD2E inh inconclusive
Cc1cc(SCC(=O)c2ccccc2)n2nc(C)nc2n1	ALDH1A1 inh 20µM
O=C(Cc1ccccc1)N1CCN(S(=O)(=O)c2cccc([N+](=O)[O-])c2)CC1	ALDH1A1 inh inconclusive (no result: HPGD block)
Cc1ccc(C(=O)C(C)N(C(=O)c2ccc(Cl)cc2Cl)N2C(=O)CCCC2=O)cc1 (configuration not stated)	HttQ103 aggreg 11µM (no result: HPGD block)
O=C(/C=C/c1c[nH]c2ccccc12)c1ccccc1	CBFb-RUNX1 inh inconclusive, ALDH1A1 inh 3.2µM, HPGD block 16µM
CCCNC(=O)c1ccc(C2SCC(=O)N2CCc2ccccc2)cc1 (configuration not stated)	HPGD block 13µM (no result: HTT ATP protect)
NC(=O)N/N=C(/CCCCCC/C(=N\NC(N)=O)c1ccccc1)c1ccccc1	none (no result: HPGD block)
NS(=O)(=O)c1ccc(CCNCC(=O)N2CCC(Cc3ccccc3)CC2)cc1	ALDH1A1 inh 10µM (no result: HPGD block)
Cc1oc(-c2ccccc2F)nc1CS(=O)CC(=O)NCc1ccc2c(c1)OCO2 (configuration not stated)	ALDH1A1 inh 32µM, HPGD block inconclusive
O=C(Nc1ccccc1N1CCN(c2ccccc2)CC1)c1ccccc1	none (no result: HPGD block)
O=C(C1CCC1)N1CCc2cc(S(=O)(=O)Nc3ccc4c(c3)OCCO4)ccc21	HttQ103 aggreg inconclusive
O=C(COc1ccc(NS(=O)(=O)c2ccc(F)cc2)cc1)N1CCOCC1	none (no result: HPGD block)
O=c1cnc2cnc(OCc3ccccc3)nc2n1Cc1ccc(F)cc1	ALDH1A1 inh inconclusive, HPGD block 32µM (no result: CBFb-RUNX1 inh, HttQ103 aggreg, JMJD2E inh)
O=C(c1ccc(O)cc1)c1ccc(C(=O)c2ccc(O)cc2)cc1	HPGD block 22µM, HttQ103 aggreg inconclusive
COC(=O)C1=C(N)Oc2cc(C)[nH]c(=O)c2C1c1ccccc1OC (configuration not stated)	none (no result: ALDH1A1 inh, HPGD block)
COc1ccc(C(=O)N/N=C/C(C)c2ccccc2)cc1OC (configuration not stated)	none
Cc1ccc(CN2CCN(CC(=O)O)C2=O)cc1	none (no result: HPGD block)
Cc1cc(OCC(=O)Nc2ccccc2F)nc(C(C)C)n1	none
Cc1ccnc(NC(c2cccnc2)c2ccc3cccnc3c2O)c1 (configuration not stated)	ALDH1A1 inh 10µM, JMJD2E inh 5.6µM (no result: CBFb-RUNX1 inh, HPGD block)
CCCCCCCCCCCCCCCC[n+]1ccc(/C=N/O)cc1	HttQ103 aggreg 8.91µM
COc1ccc(C)cc1C(=O)CCC(=O)NC1CCCCC1	JMJD2E inh inconclusive (no result: HPGD block)
COc1ccc(C)cc1Nc1cc(C)nc2nc(C)nn12	HPGD block 1.4µM
